According to PubChem BioAssay (NCATS):
Inconclusive results are not listed. A call without a number means that no potency is given here. Calls of active or inactive are those of the source. Unless noted, calls follow the shape of the dose curve; as a rule, active = well fitted curve in the direction sought with a large enough effect; inconclusive = small, poorly fitted or top-dose-only effect, or another doubt; inactive = no such curve, though single readings can be large; an effect the other way counts as inactive or inconclusive.

Legend:
[1] = molecular target: Cytochrome P450 3A4 (Homo sapiens) (UniProt P08684); assay: qHTS Assay for Inhibitors and Substrates of Cytochrome P450 3A4 (AID 884); also: nearly all actives have a fitted effect of over 50% in size; also: potency is read from the fitted curve at half-maximal effect
Sequence of Cytochrome P450 3A4 (Homo sapiens) (P08684 whole entry, looked up): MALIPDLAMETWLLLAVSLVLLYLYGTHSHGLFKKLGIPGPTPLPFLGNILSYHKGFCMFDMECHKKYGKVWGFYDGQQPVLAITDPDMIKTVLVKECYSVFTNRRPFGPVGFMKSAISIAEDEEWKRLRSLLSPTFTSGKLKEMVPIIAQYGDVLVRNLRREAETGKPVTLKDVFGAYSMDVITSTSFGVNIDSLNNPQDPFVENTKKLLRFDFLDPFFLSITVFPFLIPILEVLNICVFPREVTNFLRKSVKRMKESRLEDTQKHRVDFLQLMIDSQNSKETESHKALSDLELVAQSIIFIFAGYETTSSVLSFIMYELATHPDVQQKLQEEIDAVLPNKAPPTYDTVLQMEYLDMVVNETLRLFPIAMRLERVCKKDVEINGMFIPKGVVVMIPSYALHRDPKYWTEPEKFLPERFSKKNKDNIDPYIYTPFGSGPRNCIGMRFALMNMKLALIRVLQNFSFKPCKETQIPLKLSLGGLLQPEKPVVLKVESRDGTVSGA
In short: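 20 nM human CYP3A4 with 25 uM Luciferin-PPXE (at KM) in 200 mM KPO4, preincubated 10 min with compound; NADPH regeneration started a 60 min RT reaction. Luciferin detected by luminescence, normalized to 57 uM ketoconazole as full inhibition.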

[2] = molecular target: Cytochrome P450 3A4 (Homo sapiens) (UniProt P08684); assay: qHTS Assay for Activators of Cytochrome P450 3A4 (AID 885); also: nearly all actives have a fitted effect of over 65% in size
In short: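 Signal was normalized against complete inhibition by 57 uM ketoconazole. The reaction used 20nM CYP3A4 with 25uM Luciferin-PPXE, 10-min compound preincubation and a 60-min NADPH-supported step at RT.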

[3] = Confirmation and Secondary Assay for Modulators of Hemoglobin Beta Chain Splicing at IVS2 654 locus (AID 910);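 also: HeLa cells stably carrying EGFP split by mutant beta-globin IVS2-654 intron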
In short: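 HeLa cells stably expressing EGFP interrupted by β-globin IVS2-654 intron, seeded overnight in Opti-MEM/2% FCS, then treated 2 days at 37 °C. Restored splicing read as total peak GFP intensity per well by laser scanning cytometry (488 nm excitation, 500–520 nm emission); 500 nM antisense PNA as control.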

[4] = Confirmation and Secondary Assay for Modulators of Hemoglobin Beta Chain Splicing at IVS2 705 locus (AID 930);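 also: HeLa cells stably expressing the EGFP-705 splicing reporter; GFP fluorescence per well restored by corrected splicing of the IVS2-705 intron in EGFP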
In short: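 Splice-correction reporter: EGFP cDNA split by beta-globin intron 2 bearing the 705 mutation, stably in HeLa. Compound incubation 2 days, 37C; fluorescent objects 5-250 µm summed per well.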

[5] = qHTS Assay for Lipid Storage Modulators (AID 1519; calls by dose curve); settings: Drosophila S3 cells, BODIPY lipid droplet/cell ratio, laser cytometry, cells loaded with oleic acid; for activity change, negative = inhibition: at 57.5 µM (top of the series)
In short: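 Cells seeded at 5,000 per well were treated with compounds over a concentration series and loaded with oleic acid (400 uM, as added). Lipid droplet fluorescence (488 nm excitation, 500-530 nm channel) was read by laser-scanning cytometry and normalized to 20 uM Triacsin C.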

[6] = molecular target: Ubiquitin carboxyl-terminal hydrolase 1 (Homo sapiens) (UniProt O94782); assay: Inhibitors of USP1/UAF1: Pilot qHTS (AID 504865);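 also: rhodamine fluorescence freed from ubiquitin-rhodamine substrate followed over time; top concentration of the series differs between compounds; nearly all actives have a fitted effect of over 35% in size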
Sequence of Ubiquitin carboxyl-terminal hydrolase 1 (Homo sapiens) (O94782 whole entry, looked up): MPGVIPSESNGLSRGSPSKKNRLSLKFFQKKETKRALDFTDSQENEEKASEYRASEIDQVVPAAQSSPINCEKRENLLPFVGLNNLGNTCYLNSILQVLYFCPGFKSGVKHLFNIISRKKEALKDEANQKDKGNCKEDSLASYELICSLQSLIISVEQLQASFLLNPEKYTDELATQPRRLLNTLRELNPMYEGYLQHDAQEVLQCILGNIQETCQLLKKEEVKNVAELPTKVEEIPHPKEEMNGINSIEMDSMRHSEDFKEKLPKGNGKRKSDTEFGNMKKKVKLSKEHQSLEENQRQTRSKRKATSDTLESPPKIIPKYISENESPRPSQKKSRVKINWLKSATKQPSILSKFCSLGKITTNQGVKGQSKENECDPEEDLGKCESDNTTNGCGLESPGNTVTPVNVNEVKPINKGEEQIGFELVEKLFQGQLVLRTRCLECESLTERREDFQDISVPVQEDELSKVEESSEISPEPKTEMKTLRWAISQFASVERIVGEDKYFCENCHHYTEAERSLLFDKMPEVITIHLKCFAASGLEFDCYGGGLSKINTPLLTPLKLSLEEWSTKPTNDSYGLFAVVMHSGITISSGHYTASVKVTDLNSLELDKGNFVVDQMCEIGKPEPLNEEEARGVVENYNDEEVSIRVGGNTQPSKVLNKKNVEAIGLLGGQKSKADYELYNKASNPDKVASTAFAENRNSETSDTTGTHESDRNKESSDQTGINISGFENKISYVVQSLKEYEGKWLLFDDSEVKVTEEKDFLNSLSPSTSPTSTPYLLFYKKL
In short: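 1nM USP1/UAF1 + cpd, 15 min RT; start w/ Ub-Rho 150nM final; kinetic FL 480/540 nm, 6 reads q60 s. Buffer 50mM HEPES pH 7.8, 0.5mM EDTA, 1mM TCEP, 0.01% Tween-20, 0.1 mg/ml BSA.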

[7] = Primary qHTS for small molecule stabilizers of the endoplasmic reticulum resident proteome: Secreted ER Calcium Modulated Protein (SERCaMP) assay (AID 1508630)
In short: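 GLuc-SERCaMP-expressing SH-SY5Y cells, pretreated 16 h with compound, are challenged with thapsigargin to empty ER calcium stores; after 4 h, coelenterazine is added directly to the medium and luminescence is imaged.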

[8] = molecular target: Lysosomal acid glucosylceramidase (Homo sapiens) (UniProt P04062); assay: Glucocerebrosidase-p2 (AID 348; in the data active = potency below about 10 µM; also: potency is read from the fitted curve at half-maximal effect); settings: purified GBA, blue fluorogenic substrate, 40 min
Sequence of Lysosomal acid glucosylceramidase (Homo sapiens) (P04062 whole entry, looked up): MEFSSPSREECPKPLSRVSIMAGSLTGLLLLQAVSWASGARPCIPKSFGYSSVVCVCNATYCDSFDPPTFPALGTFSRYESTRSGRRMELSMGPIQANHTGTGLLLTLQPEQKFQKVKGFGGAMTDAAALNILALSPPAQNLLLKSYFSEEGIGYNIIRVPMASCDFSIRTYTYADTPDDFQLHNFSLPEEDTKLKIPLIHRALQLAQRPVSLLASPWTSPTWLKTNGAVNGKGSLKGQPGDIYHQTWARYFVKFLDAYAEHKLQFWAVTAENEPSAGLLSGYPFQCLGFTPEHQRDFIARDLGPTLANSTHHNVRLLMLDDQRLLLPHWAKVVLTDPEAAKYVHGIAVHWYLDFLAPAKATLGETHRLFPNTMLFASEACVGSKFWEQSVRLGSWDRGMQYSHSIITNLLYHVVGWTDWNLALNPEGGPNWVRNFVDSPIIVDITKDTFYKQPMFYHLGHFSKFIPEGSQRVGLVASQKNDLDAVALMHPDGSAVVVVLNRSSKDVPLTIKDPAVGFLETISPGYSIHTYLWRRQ
In short: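 Compounds titrated from 0.6 nM upwards against 0.2 nM enzyme in pH 5.9 citric acid/KH2PO4, taurocholate, tween-20; blue fluorogenic substrate 80 uM, 40 min room temperature, stopped and read Ex 365/Em 440 for AC50.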

[9] = AP1 Signaling Pathway (AID 357; active = well fitted curve in either direction with a large enough effect, not every such curve was filed as active;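 also: ME-180 reporter cells stimulated with EGF at its EC50 level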)
In short: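 A ratiometric CCF4 readout (405 nm excitation; 460 and 530 nm emission) quantified AP-1-driven beta-lactamase in ME-180 cells after 5 h with compound and EC50 EGF; AC50 values were derived for activators and inhibitors.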

[10] = molecular target: Cytochrome P450 1A2 (Homo sapiens) (UniProt P05177); assay: p450-cyp1a2 (AID 410; calls by dose curve; also: potency is read from the fitted curve at half-maximal effect)
Sequence of Cytochrome P450 1A2 (Homo sapiens) (P05177 whole entry, looked up): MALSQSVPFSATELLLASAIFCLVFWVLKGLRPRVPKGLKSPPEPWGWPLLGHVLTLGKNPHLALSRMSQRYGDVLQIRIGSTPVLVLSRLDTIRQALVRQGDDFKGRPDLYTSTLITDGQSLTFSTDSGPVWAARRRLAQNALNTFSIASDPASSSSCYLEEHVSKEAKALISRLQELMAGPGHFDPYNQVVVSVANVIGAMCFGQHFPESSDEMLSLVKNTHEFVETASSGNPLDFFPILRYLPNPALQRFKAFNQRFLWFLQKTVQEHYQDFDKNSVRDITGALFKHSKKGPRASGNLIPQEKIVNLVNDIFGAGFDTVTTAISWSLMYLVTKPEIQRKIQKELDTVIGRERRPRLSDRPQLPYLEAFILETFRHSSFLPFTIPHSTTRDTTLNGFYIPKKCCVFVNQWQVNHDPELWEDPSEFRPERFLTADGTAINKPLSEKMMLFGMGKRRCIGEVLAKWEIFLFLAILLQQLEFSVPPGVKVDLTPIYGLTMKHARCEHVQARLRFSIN
In short: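 Luminescent readout of luciferin formed from Luciferin-ME by human CYP1A2; data normalized against complete inhibition by 57 uM furafylline. Enzyme 20nM, substrate 100uM at Km, 100mM KPO4 buffer, 60 min reaction at room temperature.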

[11] = NFAT Signaling Pathway (AID 444; active = well fitted curve in either direction with a large enough effect, not every such curve was filed as active;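 also: carbachol stimulus at about its EC50 of 1 µM final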); settings: Jurkat NFAT-bla M1, carbachol, beta-lactamase ratio, 5 h; at 7.69 µM (top of the series)
In short: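 Jurkat cells with NFAT-driven β-lactamase reporter and co-expressed M1 receptor, stimulated with carbachol (final 1 uM, ~EC50), compound titration, 5 h at 37 °C. CCF4 loaded 1 h at RT; 460/530 nm ratio gave %activity and AC50.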

[12] = Stat Signaling Pathway (AID 446; active = well fitted curve in either direction with a large enough effect, not every such curve was filed as active;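 also: ME-180 cervical cancer cells given 40 pM IL-6 alongside compound; SIE-controlled beta-lactamase reporter measured as 460/530 nm FRET emission ratio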)
In short: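 Reporter line: ME-180 cervical carcinoma, SIE-beta-lactamase. Treatment: compound with 40 pM IL-6, 5 hrs, 37 C, in low-serum OPTI-MEM with 10 mM HEPES pH 7.3. Detection: 460/530 nm fluorescence.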

[13] = molecular target: Glucocorticoid receptor (Homo sapiens) (UniProt P04150); assay: GR-EFC Redistribution (AID 451; calls by dose curve; also: potency is read from the fitted curve at half-maximal effect); settings: CHO-K1 GR-EFC translocation, beta-gal luminescence, 2 h
Sequence of Glucocorticoid receptor (Homo sapiens) (P04150 whole entry, looked up, the tested form may be a part): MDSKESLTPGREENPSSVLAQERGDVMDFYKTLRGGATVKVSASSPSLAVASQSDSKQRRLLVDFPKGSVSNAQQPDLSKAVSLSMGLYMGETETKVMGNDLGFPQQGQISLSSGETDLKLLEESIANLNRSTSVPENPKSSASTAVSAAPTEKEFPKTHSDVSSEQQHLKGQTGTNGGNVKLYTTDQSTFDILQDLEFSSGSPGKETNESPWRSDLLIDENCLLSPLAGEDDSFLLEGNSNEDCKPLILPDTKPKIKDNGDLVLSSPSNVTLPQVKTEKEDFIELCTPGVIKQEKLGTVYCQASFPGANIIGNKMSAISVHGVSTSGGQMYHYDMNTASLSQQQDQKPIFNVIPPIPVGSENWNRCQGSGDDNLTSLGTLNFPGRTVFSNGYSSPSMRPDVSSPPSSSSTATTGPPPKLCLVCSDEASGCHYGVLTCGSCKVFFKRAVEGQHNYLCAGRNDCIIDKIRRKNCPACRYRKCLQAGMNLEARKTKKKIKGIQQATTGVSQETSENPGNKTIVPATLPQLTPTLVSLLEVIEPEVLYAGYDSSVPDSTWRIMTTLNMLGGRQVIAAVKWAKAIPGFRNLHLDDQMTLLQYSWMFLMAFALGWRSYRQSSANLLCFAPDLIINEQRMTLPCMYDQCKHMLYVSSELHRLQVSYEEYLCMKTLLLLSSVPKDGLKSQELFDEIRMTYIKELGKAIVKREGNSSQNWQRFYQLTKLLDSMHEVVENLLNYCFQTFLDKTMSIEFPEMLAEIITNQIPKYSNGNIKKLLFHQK
In short: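 CHO-K1 cells expressing nuclear EA and GR-ED fragments of b-gal; compounds titrated up to 46 uM final, 2 h at 37 C. GR nuclear translocation read as complemented b-gal luminescence after 1 h RT detection.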

[14] = molecular target: Mitogen-activated protein kinase 10 (Mus musculus) (UniProt Q61831); assay: JNK3 AlphaScreen Assay (AID 530; active = well fitted curve in either direction with a large enough effect, not every such curve was filed as active;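 also: kinase came from lysate of stimulated human HepG2 cells; signal reports phosphorylation of biotinylated GST-cJun 1-79 at Ser73 with 10 µM ATP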)
In short: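 Pre-activated (IL-1β/TNFα) JNK3 in HepG2 lysates phosphorylates biotin-GST-cJun(1-79), 10 uM ATP; anti-phospho-cJun(Ser73) AlphaScreen read at room temperature, pH 7.6 Tris buffer. Compounds pre-incubated 15 min as titrations.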

[15] = molecular target: 3',5'-cyclic-AMP phosphodiesterase 4B (Homo sapiens) (UniProt Q07343); assay: qHTS Assay for Inhibitors of PDE-IV (AID 607; active = well fitted activation curve with a large enough effect in the main read-out, with a control signal flat, not every such curve was filed as active)
Sequence of 3',5'-cyclic-AMP phosphodiesterase 4B (Homo sapiens) (Q07343 whole entry, looked up): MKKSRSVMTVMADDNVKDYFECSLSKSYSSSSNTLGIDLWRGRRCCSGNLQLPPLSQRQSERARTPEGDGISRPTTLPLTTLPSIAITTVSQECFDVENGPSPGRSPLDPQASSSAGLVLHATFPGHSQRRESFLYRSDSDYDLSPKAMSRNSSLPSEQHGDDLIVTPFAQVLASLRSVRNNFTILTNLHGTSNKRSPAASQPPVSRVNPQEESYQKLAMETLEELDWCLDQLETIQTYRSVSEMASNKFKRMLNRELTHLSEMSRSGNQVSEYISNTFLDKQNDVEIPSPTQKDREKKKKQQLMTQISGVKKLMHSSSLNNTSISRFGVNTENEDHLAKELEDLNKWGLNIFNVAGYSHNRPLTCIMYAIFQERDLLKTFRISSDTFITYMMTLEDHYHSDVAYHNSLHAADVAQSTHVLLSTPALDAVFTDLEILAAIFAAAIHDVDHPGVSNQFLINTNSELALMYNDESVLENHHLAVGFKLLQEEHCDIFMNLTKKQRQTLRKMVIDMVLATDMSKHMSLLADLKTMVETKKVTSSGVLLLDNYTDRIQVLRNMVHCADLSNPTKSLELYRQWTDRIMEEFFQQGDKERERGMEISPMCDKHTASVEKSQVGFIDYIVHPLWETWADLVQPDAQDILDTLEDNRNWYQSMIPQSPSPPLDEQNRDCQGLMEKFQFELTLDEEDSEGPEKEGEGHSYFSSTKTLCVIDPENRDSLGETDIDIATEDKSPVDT
In short: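 Cell-based read-out of cAMP via a modified cyclic nucleotide-gated channel and membrane potential dye (535/590 nm) in HEK293 cells expressing PDE4 endogenously. Compounds tested up to 22.9 uM final; 100 uM RO 20-1724 reference.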

[16] = system: HIV-1 nucleocapsid protein NCp7 (binding to TG oligonucleotide); assay: HIV Nucleocapsid (AID 346; call rule not given here;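 also: potency is read from the fitted curve at half-maximal effect; potency is for inhibitors that block NC binding and lower polarization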); settings: HIV-1 NC / fluorescein-TGTGTGTG probe, fluorescence polarization
In short: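 Fluorescence polarization readout: labelled TG4xF oligo (10 nM) with 100 nM nucleocapsid protein, high-salt (250mM NaCl) Hepes pH 7.5 buffer containing zinc and fresh reducing agents. Compounds added by pin tool; incubation 1 hr, room temperature.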

[17] = molecular target: Cytochrome P450 2C9 (Homo sapiens) (UniProt P11712); assay: qHTS Assay for Inhibitors and Substrates of Cytochrome P450 2C9 (AID 883); also: nearly all actives have a fitted effect of over 60% in size
In short: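 Human CYP2C9 (10nM) with Luciferin-H at 100uM (its KM) in 25mM KPO4; compound preincubated 10 min at 37C, then NADPH regeneration for 60 min at 37C. Luciferin read by luminescence after detection reagent; normalized to 57uM sulphaphenazole as full inhibition.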

[18] = molecular target: Cytochrome P450 2D6 (Homo sapiens) (UniProt P10635); assay: qHTS Assay for Inhibitors and Substrates of Cytochrome P450 2D6 (AID 891);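 also: luciferin methyl ether substrate demethylated by CYP2D6 with NADPH regeneration; nearly all actives have a fitted effect of over 60% in size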
Sequence of Cytochrome P450 2D6 (Homo sapiens) (P10635 whole entry, looked up): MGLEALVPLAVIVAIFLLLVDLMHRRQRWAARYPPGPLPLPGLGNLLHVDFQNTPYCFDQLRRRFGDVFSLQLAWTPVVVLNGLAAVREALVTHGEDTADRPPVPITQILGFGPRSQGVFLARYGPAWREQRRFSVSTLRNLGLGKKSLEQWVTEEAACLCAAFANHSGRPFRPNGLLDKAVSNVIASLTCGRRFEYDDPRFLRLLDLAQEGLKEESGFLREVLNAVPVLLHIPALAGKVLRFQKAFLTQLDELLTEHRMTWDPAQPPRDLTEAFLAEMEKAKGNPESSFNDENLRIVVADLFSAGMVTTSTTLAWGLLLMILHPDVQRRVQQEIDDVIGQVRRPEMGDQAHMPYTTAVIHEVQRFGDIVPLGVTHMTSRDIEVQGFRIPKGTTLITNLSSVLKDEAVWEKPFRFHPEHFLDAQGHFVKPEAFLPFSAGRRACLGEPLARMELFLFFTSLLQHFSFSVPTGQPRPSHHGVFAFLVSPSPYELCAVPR
In short: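 Human CYP2D6 (5 nM) with 30 uM Luciferin-ME EGE (at Km) in 100 mM KPO4, compound preincubated 10 min, then NADPH regeneration system for 60 min at room temperature. Luciferin read by luminescence; normalized to 1.43 uM quinidine.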

[19] = molecular target: Cytochrome P450 2C19 (Homo sapiens) (UniProt P33261); assay: qHTS Assay for Inhibitors and Substrates of Cytochrome P450 2C19 (AID 899); also: nearly all actives have a fitted effect of over 60% in size
Sequence of Cytochrome P450 2C19 (Homo sapiens) (P33261 whole entry, looked up): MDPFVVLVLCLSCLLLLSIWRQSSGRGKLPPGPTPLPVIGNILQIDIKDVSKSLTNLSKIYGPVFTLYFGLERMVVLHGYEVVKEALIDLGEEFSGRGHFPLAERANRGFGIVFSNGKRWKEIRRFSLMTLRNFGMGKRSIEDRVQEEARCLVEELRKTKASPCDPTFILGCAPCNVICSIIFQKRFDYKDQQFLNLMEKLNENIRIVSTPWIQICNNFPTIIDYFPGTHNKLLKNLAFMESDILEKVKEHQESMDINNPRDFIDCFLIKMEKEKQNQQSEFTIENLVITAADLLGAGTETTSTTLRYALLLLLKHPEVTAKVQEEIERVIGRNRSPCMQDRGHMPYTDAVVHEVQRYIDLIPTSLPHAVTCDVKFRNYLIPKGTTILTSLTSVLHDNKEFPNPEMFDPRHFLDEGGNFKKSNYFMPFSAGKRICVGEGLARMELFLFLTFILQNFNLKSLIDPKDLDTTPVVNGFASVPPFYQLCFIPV
In short: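 5 nM human CYP2C19 with 10uM Luciferin-H EGE (at KM) in 50mM KPO4, compound preincubated 10 min at 37C, then NADPH regeneration for 60 min at 37C. Luciferin read by luminescence after detection reagent; normalized to 57uM ketoconazole as full inhibition.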

[20] = measured here: cell count channel max response
[21] = measured here: lipid channel max response

Compound: C=C(C)c1cc2cc(C(C)=O)c(O)cc2o1
- Potency [1]: 31.6 µM (active)
- Potency [2]: inactive
- Potency [3]: inactive
- Potency [4]: inactive
- activity change, negative = inhibition [5]: 9.94% (inactive)
- max response [5, 20]: 9.32%
- max response [5, 21]: 19.8%
- Potency [6]: inactive
- outcome [7]: inactive

Compound: c1csc(CN2CC[C@@]3(CCCNC3)C2)n1
- Potency [8]: > 11.4 µM (inactive)
- outcome [9]: inactive
- Potency [10]: inactive
- activity change, negative = inhibition [11]: -10% (inactive)
- outcome [12]: inactive
- Potency [13]: > 46 µM (inactive)
- outcome [14]: inactive
- Potency [15]: inactive
- activity change, negative = inhibition [5]: 0.956% (inactive)
- max response [5, 20]: -1.59%
- max response [5, 21]: 1.97%
- outcome [7]: inactive

Compound: CC(C)NC(=O)N1CC[C@@]2(CCCNC2)C1
- Potency [16]: > 20 µM (inactive)
- Potency [8]: > 11.4 µM (inactive)
- outcome [9]: inactive
- Potency [10]: inactive
- Potency [13]: > 46 µM (inactive)
- outcome [14]: inactive
- Potency [15]: inactive
- Potency [17]: inactive
- Potency [1]: inactive
- Potency [18]: inactive
- Potency [19]: inactive
- activity change, negative = inhibition [5]: 0.953% (inactive)
- max response [5, 20]: 13.7%
- max response [5, 21]: 18.1%
- outcome [7]: inactive

Compound: c1cc(CN2CC3(CCNCC3)C2)ccn1
- Potency [16]: > 20 µM (inactive)
- Potency [8]: > 11.4 µM (inactive)
- outcome [9]: inactive
- Potency [10]: inactive
- outcome [12]: inactive
- Potency [13]: > 46 µM (inactive)
- outcome [14]: inactive
- Potency [15]: inactive
- activity change, negative = inhibition [5]: 2.64% (inactive)
- max response [5, 20]: 6.79%
- max response [5, 21]: 9.29%
- outcome [7]: inactive

Compound: COc1ccccc1CN1CC[C@@]2(CCCN(C(=O)Oc3ccccc3)C2)C1
- Potency [16]: > 20 µM (inactive)
- Potency [8]: > 11.4 µM (inactive)
- outcome [9]: inactive
- Potency [10]: 10 µM (active)
- outcome [12]: inactive
- Potency [13]: > 46 µM (inactive)
- outcome [14]: inactive
- Potency [15]: inactive
- activity change, negative = inhibition [5]: 7.75% (inactive)
- max response [5, 20]: 2.61%
- max response [5, 21]: 13.6%
- outcome [7]: inactive

Compound: O=C(Nc1cccc(F)c1)N1CC2(CCNCC2)C1
- Potency [16]: > 20 µM (inactive)
- Potency [8]: > 11.4 µM (inactive)
- outcome [9]: inactive
- Potency [10]: inactive
- Potency [13]: > 46 µM (inactive)
- outcome [14]: inactive
- Potency [15]: inactive
- activity change, negative = inhibition [5]: 3.38% (inactive)
- max response [5, 20]: 6.28%
- max response [5, 21]: 12.8%
- outcome [7]: inactive

Compound: COc1c2c(cc3c1OCO3)CC[N+](C)=C2
- Potency [1]: inactive
- Potency [3]: inactive
- activity change, negative = inhibition [5]: 10.8% (inactive)
- max response [5, 20]: 8.04%
- max response [5, 21]: 18.3%
- Potency [6]: inactive
- outcome [7]: inactive
